Source: PubChem
Tau fibril FP – qHTS for Inhibitors of Tau Fibril Formation, Fluorescence Polarization | hit rate 0.39% among 280,000 | AID 1468, 2008 | Potency, µM (doses to about 57.7 µM), for the others: at the highest dose activity, negative = inhibition, most hits filed as inhibitors | K18 P301L tau heparin fibrillization, Alexa594 FP, 6 h; also: potency is read from the fitted curve at half-maximal effect; nearly all actives have a fitted effect of over 55% in size
Target sequence (P10636 561-689 P618L limits assumed): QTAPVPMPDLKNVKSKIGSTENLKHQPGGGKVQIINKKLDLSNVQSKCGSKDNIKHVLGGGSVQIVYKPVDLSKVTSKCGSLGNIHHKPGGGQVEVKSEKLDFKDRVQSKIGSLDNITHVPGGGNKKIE
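Human K18 P301L fragment (15 uM unlabeled plus 0.24 uM Alexa 594-labeled) in 100 mM sodium acetate pH 7 with compound, aggregation induced by 20 uM heparin for 6 hr at 37 C. ThT (30 uM) added for 1 hr, then Alexa 594 FP read.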
FBPA coupling cs – qHTS Assay for Inhibitors of Fructose-1,6-bisphosphate Aldolase from Giardia Lamblia: Coupling assay counterscreen; coupling enzyme system counterscreen, AmpLite Red fluorescence; activity change, negative = inhibition, % at 58.2 µM, hits read low; hit rate 0.67% among 290,000; in the data active = activity change below about -30%
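Counterscreen of the coupled detection system alone, without aldolase: glyceraldehyde-3-phosphate coupling enzymes plus AmpLite Red readout. Compounds at 57.5 uM final, 10 min RT preincubation, 20 min RT reaction, fluorescence 525/598 nm.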
Tau ThT inhib – qHTS for Inhibitors of Tau Fibril Formation, Thioflavin T Binding; Microtubule-associated protein tau (Homo sapiens), P10636; recombinant tau K18 P301L, heparin-induced fibrillization, ThT fluorescence; Potency, µM (doses to about 57.4 µM), without a hit: top-dose activity, negative = inhibition, hits mostly inhibitors; hit rate 2.1% among 270,000; also: potency is read from the fitted curve at half-maximal effect; nearly all actives have a fitted effect of over 55% in size
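In this qHTS, human K18 P301L tau is incubated with compound and heparin for 6 hr at 37 C, and Thioflavin T fluorescence then reports fibril load.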
Sfp inh – qHTS Assay for Inhibitors of Bacillus subtilis Sfp phosphopantetheinyl transferase (PPTase); hit rate 3.5% among 310,000; Potency, µM, inactives show largest response in the series, negative = inhibition, most hits filed as inhibitors; AID 1490, 2009; Biochemical Sfp PPTase activity, qHTS;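 also: the enzyme is Sfp with the accession as filed and its product quenches rhodamine fluorescence; potency is read from the fitted curve at half-maximal effect; 0% = enzyme reaction without inhibitor and -100% = no enzyme wells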
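After 15 min at room temperature with compound, 15 nM Sfp received 5 uM rhodamine-CoA plus 12.5 uM BHQ-2-ybbR (50 mM Hepes pH 7.6, 10 mM MgCl2). Rate came from the fluorescence difference over 30 min, ex 525/em 598 nm.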
Tau fluor cs – Counterscreen qHTS for Inhibitors of Tau Fibril Formation, Fluorescence Polarization | tau K18 P301L (four-repeat tau fragment) Alexa594 fluorescence, heparin fibrillization | Potency, µM (titrated, usually from 57.7 µM), inactives show top-dose activity change, negative = decrease | hit rate 0.93% among 280,000 | AID 1463, 2008; also: potency is read from the fitted curve at half-maximal effect; nearly all actives have a fitted effect of over 55% in size
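Human K18 P301L tau (15 uM unlabeled plus 0.24 uM Alexa 594-labeled, final) in 100 mM sodium acetate pH 7 was mixed with compound and 20 uM heparin and incubated 6 hr at 37 C.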
An asterisk follows results filed as active; ? = inconclusive; . = no result given; [ ] = remark or other dose. An excerpt weighted towards active compounds, which were near 5.2% of everything screened. Unless noted, calls follow the shape of the dose curve; as a rule, active = well fitted curve in the direction sought with a large enough effect; inconclusive = small, poorly fitted or top-dose-only effect, or another doubt; inactive = no such curve, though single readings can be large; an effect the other way counts as inactive or inconclusive. Unless noted, % is scaled to controls: 0 for no effect and ±100 for the full control effect.

SMILES	Tau fibril FP	FBPA coupling cs	Tau ThT inhib	Sfp inh	Tau fluor cs
NCCCCCCCCCCNS(=O)(=O)c1cccc2c(Cl)cccc12	-4%	3	?	50µM*	-19%
Cc1cc(C)nc(SCc2nnc(SCC(=O)Nc3ccccc3C)n2Cc2ccco2)n1	-7%	1	-3%	50µM*	-7%
CC(C)C(CC(=O)NCc1ccco1)c1ccco1 (stereo not drawn)	-1%	2	-18%	28µM*	0%
COc1ccccc1-c1nnc(C2CCN(S(=O)(=O)c3ccccc3)CC2)o1	-5%	.	-6%	.	-10%
O=C(Cn1cc(C(=O)C(F)(F)F)c2ccccc21)N1CCCCCC1	-2%	.	-2%	.	-8%
COc1cc(/C=N/Nc2nc3ccccc3[nH]2)ccc1O	?	1	5µM*	11µM*	?
CN1C(C(=O)c2ccccc2)=C(NC(=O)c2ccccc2Br)c2ccccc2S1(=O)=O	?	.	2%	.	?
Cc1cccc(CN2CCN(CC(=O)NCc3ccc(Cl)cc3)C2=O)c1	-5%	.	-1%	.	-5%
CN1C(=O)C2C3c4ccccc4C(c4ccccc43)[C@@H]2C1=O (stereo partly drawn)	.	-1	.	8%	.
CC(C)c1ccc(SCc2noc(C(=O)NCC3CCCO3)c2C(=O)O)cc1 (stereo not drawn)	-5%	25	7%	100µM*	-2%
Cc1ccc(O)c(C=Nc2cc(C)ccc2O)c1	-3%	-4	?	-8%	-10%
N=C1Sc2ccccc2C2=NCCCN12	14µM*	.	7.1µM*	.	-17%
O=C(NC1CCCCC1)C(c1ccncc1)N(Cc1ccc2c(c1)OCO2)C(=O)c1cnsn1 (stereo not drawn)	-14%	-46*	5%	-1%	-5%
CCc1ccc(OCC(O)CN2CCC(CN3C(=O)c4cccc5cccc(c45)C3=O)CC2)cc1 (stereo not drawn)	-5%	1	?	50µM*	-16%
CC(C)(C)/C(O)=C/c1nc2cc(Cl)ccc2oc1=O	-2%	0	-9%	?	-11%
CC(=S)/C=C1\Sc2ccccc2N1C	-11%	1	14µM*	45µM*	25%
CCCC(=O)N1CCN(c2ccc(NC(=O)c3ccc4c(c3)OCCO4)cc2)CC1	.	-3	.	7%	.
CCCOc1ccc(Cc2nn3c(=O)/c(=C/c4ccco4)sc3nc2=O)cc1	-11%	0	?	50µM*	-23%
CC(=O)Nc1ccc(NC(=O)c2ccc(-c3ccc([N+](=O)[O-])cc3)o2)cc1	.	-1	.	-13%	.
COc1ccc(C(=O)NC(=S)Nc2ccc(N3CCCC3)cc2)cc1	2%	0	?	9%	-22%
COc1cc(OC)c(N(C)C(=O)c2nn(C)c3c2CSc2ccccc2-3)cc1Cl	-2%	.	10%	.	1%
CCOC(=O)c1cc2c(=O)n3ccccc3nc2n(CCCOC)c1=NC(=O)c1c(-c2ccccc2Cl)noc1C	5%	.	?	.	?
Cc1ccccc1-c1cc(N(C)Cc2ccco2)ncn1	.	1	.	-30%	.
CC1=CC(C)(C)N2C(=O)C(=Nc3ccc(O)cc3)c3cccc1c32	28µM*	-45*	13µM*	?	?
CCCC(C)c1nnc(NC(=O)CN2C(=O)c3ccccc3C2=O)s1 (stereo not drawn)	-2%	-1	-3%	45µM*	-7%
SMILES	Tau fibril FP	FBPA coupling cs	Tau ThT inhib	Sfp inh	Tau fluor cs
O=C1c2cccc3cc([N+](=O)[O-])cc(c23)C(=O)N1/N=C/c1ccc(O)cc1O	-10%	-3	?	-13%	13µM*[quencher]
Cc1ccc(NC(=O)CC2Sc3ccccc3NC2=O)c(C)c1 (stereo not drawn)	-8%	.	-1%	.	-4%
N#Cc1ccc(Oc2c(Cl)cncc2Cl)cc1	.	1	.	7%	.
CC[C@H](C)[C@H](NC(=O)[C@@H](NC(=O)[C@@H](CC(=O)NO)Cc1ccccc1)[C@@H](C)CC)C(=O)O	.	0	.	-5%	.
C/C(=N\NC(N)=S)c1ccccc1	7%	3	-3%	?	4%
Cn1c(SCC(=O)c2ccc(O)c(O)c2)nnc1-c1ccccc1	.	1	.	79µM*	.
O=C(CSc1ccc(-c2ccccn2)nn1)Nc1ccc(F)cc1F	-1%	.	6%	-8%	1%
CCCC(=O)Nc1nnc(S(=O)(=O)N(C)c2ccccc2)s1	-7%	.	2.5µM*	.	?
COC(=O)c1c(NC(=O)C2CC2)sc2c1CCN(C(C)=O)C2	8%	-4	5%	14µM*	16%
c1ccc(OCCOCCN2CCOCC2)cc1	3%	2	-8%	11%	-4%
Cc1ccc(NC(=O)COc2cccc(/C=C3\SC(=S)N(CCC(=O)O)C3=O)c2)cc1Cl	-1%	10	13µM*	-19%	-13%
COc1cc(NC(=O)c2cc3c(s2)-c2ccccc2OC3)cc(OC)c1OC	9%	.	?	.	6.3µM*[quencher]
COc1ccc(NC(=O)c2c(NC(=O)C(F)(F)F)sc3c2CCCCC3)cc1	-1%	.	16µM*	.	?
Cc1ccc(NC(=O)CN2C(=O)c3cccnc3Sc3ccccc32)cc1C	2%	.	0%	.	-8%
O=C1CCCC2=C1C(c1ccc(O)cc1)c1c(ccc3ccccc13)N2 (stereo not drawn)	10%	0	?	50µM*	?
CC(C)(C)OC(=O)NCC1CCN(S(=O)(=O)Cc2ccccc2)CC1	.	2	.	13%	.
CCc1ccc(NCc2cc3ccc(OC)cc3n(CC(=O)Nc3ccc(F)cc3F)c2=O)cc1	?	.	8%	.	?
CC(C)OCCCNC1=C(Cl)C(=O)c2ccccc2C1=O	7%	-10	13µM*	?	?
O=C(C[n+]1cccc(NC(=O)c2ccccc2)c1)c1cccc([N+](=O)[O-])c1	6%	0	?	-13%	-27%
c1ccc2c(c1)c1c3n2CCNC3CCC1 (stereo not drawn)	10%	-50*	0%	79µM*	6%
Oc1ccc(/C=N/Nc2cc(N3CCOCC3)nc(N3CCOCC3)n2)cc1O	-5%	-11	?	79µM*	?
